Sampled rows, rich in hits. Any-hit rate of the full collection: about 5.4%.
GASC-1 inh: human JMJD2C demethylase inhibition; AID 2099; GST-JMJD2C(1-420) H3K9me3 demethylation, DELFIA europium; Q9H3R0; inhibition, % at 2.35 µM; 330,000 compounds, 0.069% hits;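 active = more than half of a compound's replicate wells show inhibition beyond 50%, single wells judged on their own value; inconclusive = some, but no more than half, of replicates pass 50% inhibition; inactive = no replicate passes 50% inhibition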;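 also: signal counts dimethyl H3K9 product captured on neutravidin plate; 0% = median of DMSO wells and 100% = 0.3 times that DMSO median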
Target sequence (Q9H3R0 1-420 limits assumed): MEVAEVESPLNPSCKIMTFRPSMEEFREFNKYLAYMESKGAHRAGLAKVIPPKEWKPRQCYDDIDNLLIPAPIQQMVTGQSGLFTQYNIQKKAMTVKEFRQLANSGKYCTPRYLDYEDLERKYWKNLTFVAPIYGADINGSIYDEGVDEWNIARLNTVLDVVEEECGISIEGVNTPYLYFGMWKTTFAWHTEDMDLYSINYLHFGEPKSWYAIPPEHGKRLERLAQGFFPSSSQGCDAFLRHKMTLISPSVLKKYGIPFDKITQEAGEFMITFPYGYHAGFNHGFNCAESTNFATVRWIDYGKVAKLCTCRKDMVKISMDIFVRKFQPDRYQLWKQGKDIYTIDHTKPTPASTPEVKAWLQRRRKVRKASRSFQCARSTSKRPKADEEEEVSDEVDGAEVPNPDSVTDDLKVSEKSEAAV
PfM18AAP inh: PfM18AAP enzyme inhibition. inhibition, % at 7.35 µM. 290,000 compounds, 1.2% hits. recombinant PfM18AAP, H-Glu-NHMec fluorogenic cleavage. AID 1822;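 active = inhibition above the campaign mean inhibition over all tested compounds plus 3 SD, cut at about 28% in these data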;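 also: 0% = plate median of test compound wells and 100% = 2 mM ZnCl2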
ALR inh: blocks human ALR sulfhydryl oxidase activity; P55789; purified ALR, DTT oxidation, H2O2 HRP-luminol luminescence; inhibition, % (test concentration not listed); 290,000 compounds, 3.8% hits;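 active = mean replicate inhibition above about 79%, with every replicate also reaching it, limit read from the data; inconclusive = only one of the two criteria met; inactive = mean below limit and not every replicate reaching it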
SMARCA2 activ: increases SMARCA2 function in MMTV reporter cells. MG213 cells, MMTV-luciferase reporter, dexamethasone, overnight. activation, % at 9.1 µM. 370,000 compounds, 1% hits. AID 652017; in the data active = activation above about 7.8%;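 also: 0% = vehicle wells and 100% = reference activator wells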
MIN6 prolif: induces beta-cell replication in MIN6 cells | proliferation, % at 10 µM | AID 2380 | 330,000 compounds, 0.29% hits | MIN6 cells proliferation, ATPlite luminescence, 48 h; cells starved in 0.2% serum; 100% = growth in 10% serum;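 active = compounds whose signal lies at least 3.5 SD above the mean of all wells on their plate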;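 also: 0% = DMSO-treated cells in low-serum medium and 100% = 10% serum control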
Exocytosis inh: blocks lytic granule exocytosis | TALL-104 LAMP-1 surface exposure, flow cytometry; cells stimulated with thapsigargin and PMA | inhibition, % at 10 µM | 360,000 compounds, 0.66% hits;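 active = inhibition above about 55%, limit read from the data; inconclusive = no clear call, values can overlap the other calls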
An asterisk follows results filed as active.

Results for O=[N+]([O-])c1ccc(Cn2ccc3ccc(-c4ccc5ccn(Cc6ccccc6)c5c4)cc32)cc1 ?
SMARCA2 activ: -2

What do the screens show for `CCOc1ccccc1NC(=O)Cn1c(=O)c2ccccc2n(CC)c1=O`?
GASC-1 inh: 1; PfM18AAP inh: -1; ALR inh: 6; SMARCA2 activ: -3; MIN6 prolif: 1; Exocytosis inh: 2

What do the screens show for `CC(C)=C(NC(=O)c1ccccc1)C(=O)N/N=C/c1ccc(O)cc1`?
GASC-1 inh: 4; PfM18AAP inh: -8; ALR inh: 99*; SMARCA2 activ: -2; MIN6 prolif: 0; Exocytosis inh: 2

What do the screens show for `O=C1CCCCN1CCCC(=O)N1CCCC(Nc2ccccc2)C1` (configuration not stated)?
PfM18AAP inh: 6; ALR inh: 99*; SMARCA2 activ: -1; MIN6 prolif: 1; Exocytosis inh: 38

What do the screens show for `COc1cnc(-c2ccccn2)nc1Sc1ccccc1`?
GASC-1 inh: -1; PfM18AAP inh: 5; ALR inh: 96*; SMARCA2 activ: 1; MIN6 prolif: -3; Exocytosis inh: 1

What do the screens show for `CCN(CC)C(=O)CC[C@H]1CC[C@]2(CCCN(Cc3cccs3)C2)O1`?
SMARCA2 activ: -3

What do the screens show for `Cn1cc(CNC(=O)c2cc(COc3ccc4c(c3)CCCC4)on2)cn1`?
GASC-1 inh: -15; PfM18AAP inh: 30*; ALR inh: 33; SMARCA2 activ: -2; MIN6 prolif: -1; Exocytosis inh: -14

How did CCOC(=O)CSc1nc(N)c(C(=O)Nc2ccc(N(C)C)cc2)s1 do in these assays?
GASC-1 inh: -7; PfM18AAP inh: 4; ALR inh: 88*; SMARCA2 activ: -1; MIN6 prolif: -6; Exocytosis inh: -1

What do the screens show for `Cc1ccc(-c2nc3ccccc3[nH]2)cn1`?
GASC-1 inh: 2; PfM18AAP inh: -14; ALR inh: -6; SMARCA2 activ: 2; MIN6 prolif: -1; Exocytosis inh: -9

What do the screens show for `CN1CCN(c2ccc(CNC(=O)C3Cc4c(-c5cccc(F)c5)ccnc4O3)cc2)CC1` (configuration not stated)?
SMARCA2 activ: -3; Exocytosis inh: -2

How did O=C(N/N=C/c1ccc(O)cc1)NC12CC3CC(CC(C3)C1)C2 do in these assays?
GASC-1 inh: -12; PfM18AAP inh: 2; ALR inh: 93*; SMARCA2 activ: -1; MIN6 prolif: -2; Exocytosis inh: 1

What do the screens show for `O=C(CCC(=O)N1CCCC(Nc2ccccc2)C1)c1ccc(F)cc1` (configuration not stated)?
GASC-1 inh: 9; PfM18AAP inh: -2; ALR inh: 99*; SMARCA2 activ: -4; MIN6 prolif: 1; Exocytosis inh: 24

Results for O=C(O)c1ccc(NC2=C/C(=N/S(=O)(=O)c3ccccc3)c3ccccc3C2=O)cc1 ?
PfM18AAP inh: 0; SMARCA2 activ: -10; MIN6 prolif: -5; Exocytosis inh: 58*

What do the screens show for `Cc1ccc(N2C(=O)CSC2c2ccc3c(c2)OCO3)cc1` (configuration not stated)?
GASC-1 inh: 0; PfM18AAP inh: -1; ALR inh: 99*; SMARCA2 activ: 0; MIN6 prolif: 0; Exocytosis inh: 7

What do the screens show for `C=CCn1c(N)c(C(=O)NCc2cccnc2)sc1=S`?
GASC-1 inh: 1; PfM18AAP inh: -2; ALR inh: 98*; SMARCA2 activ: -3; MIN6 prolif: 3; Exocytosis inh: -10

What do the screens show for `O=C(O)c1cc(-c2ccccc2)nc2nc(N3CCCCC3)sc12`?
GASC-1 inh: 3; PfM18AAP inh: 2; ALR inh: 80*; SMARCA2 activ: 2; MIN6 prolif: -4

What do the screens show for `COC(=O)c1ccc(NC(=O)CSc2nc(=O)cc(N)n2-c2ccccc2)cc1`?
GASC-1 inh: -17; PfM18AAP inh: 2; ALR inh: 99*; SMARCA2 activ: 1; MIN6 prolif: 0; Exocytosis inh: -3

Results for COC(=O)C[C@H]1CC[C@@H]2[C@@H](COc3ccc(NC(=O)C4CCCCC4)cc3C(=O)N2C)O1 ?
SMARCA2 activ: -3

What do the screens show for `Cn1cccc1/C=C(\C#N)C(N)=S`?
GASC-1 inh: -23; PfM18AAP inh: 8; ALR inh: 9; SMARCA2 activ: -3; MIN6 prolif: 0; Exocytosis inh: 1

Screening data (PubChem)
